The values that follow come from PubChem BioAssay AID1376 (SRMLSC, 2008).

The whole screen tested about 220,000 compounds, of which about 530 (0.24%) were called active. Cut-off read from the data, not from the text of the source: active = inhibition above about 13%; inconclusive = no clear call, values can overlap the other calls; inactive = below that. The list comes from a sample in which actives are over-represented; it also holds similar structures and randomly drawn compounds. Potency and affinity values are given separately.

Sequence of Bifunctional protein GlmU (Mycobacterium tuberculosis (strain ATCC 25618 / H37Rv)) (P9WMN3 whole entry, looked up): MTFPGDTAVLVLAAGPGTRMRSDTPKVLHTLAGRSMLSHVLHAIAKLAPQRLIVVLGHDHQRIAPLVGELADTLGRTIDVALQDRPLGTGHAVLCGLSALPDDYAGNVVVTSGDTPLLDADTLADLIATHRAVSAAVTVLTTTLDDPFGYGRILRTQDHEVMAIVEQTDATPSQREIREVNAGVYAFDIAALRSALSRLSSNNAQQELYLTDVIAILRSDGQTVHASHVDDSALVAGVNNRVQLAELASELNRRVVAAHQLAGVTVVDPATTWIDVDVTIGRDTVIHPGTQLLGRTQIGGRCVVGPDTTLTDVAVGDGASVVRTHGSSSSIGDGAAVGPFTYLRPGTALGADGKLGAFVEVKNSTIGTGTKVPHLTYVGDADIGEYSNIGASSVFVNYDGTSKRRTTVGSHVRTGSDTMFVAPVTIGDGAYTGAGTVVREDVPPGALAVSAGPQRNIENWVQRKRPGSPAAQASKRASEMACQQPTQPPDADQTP

This test has as its target Bifunctional protein GlmU (Mycobacterium tuberculosis (strain ATCC 25618 / H37Rv)) (UniProt P9WMN3). Kind of test: inhibition of mycobacterial GlmU enzyme – biochemical, glucosamine-1-phosphate acetyltransferase (AID 1376).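 Note: 0% = complete reaction with vehicle and 100% = reaction without substrate.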 The following applies: M. tuberculosis GlmU acetyltransferase enzyme assay; hits give high values;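 tested at 30 µM in the primary screen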.
For `COc1ccc(C(=O)Nc2nc3ccccc3s2)cc1OC`, the inhibition was 1.41% (inactive).
The figure for `Cc1nn(CC(=O)Nc2sc3c(c2C#N)CCC(C(C)(C)C)C3)c(C)c1[N+](=O)[O-]` (stereo unspecified) is 14.3% (active); for `O=C1C(=Cc2ccco2)C(=O)c2ccccc21` it is 8.37% (inactive).
Then `CCn1c(CSc2nc3ccccc3s2)nnc1SCC(=O)c1ccc(O)c(O)c1`, with 5.09% (inactive).
With `O=c1c2c([nH]c3ccccc13)CCCCC2`, the inhibition is 5.9% (inactive).
Consider `COc1ccccc1C(=O)NCCCN1CCCC1=O`, for which the inhibition was -0.52% (inactive).
The figure for `Cc1ccccc1OCc1nc(C#N)c(N2CCCC2)o1` is -2.21% (inactive); for `CCC(=O)NC1=C(Cl)C(=O)C(NC(=O)CC)=C(Cl)C1=O` it is 15.5% (active).
Then `CCN(CC)c1ccc(/C=c2\sc3nc4ccccc4n3c2=O)c(O)c1`, with -2.52% (inactive); and `Cc1ccc(C)n1-c1cccc(NC(=O)c2ccccc2)c1`, with -0.99% (inactive); and `OCCNc1nc(Nc2ccccc2Cl)nc(N2CCCC2)n1`, with 2.46% (inactive).
`COc1ccc2nc(C)cc(SCC(=O)OC(C)C)c2c1`: the inhibition was -3.07% (inactive).
Then `COc1ccc(-c2cc(C(=O)N3CCN(c4ccccc4OC)CC3)no2)cc1OC`, with -2.36% (inactive).
The figure for `CCn1c(CSc2nc3ccccc3s2)nnc1SCC(=O)c1ccc(O)cc1O` is 13% (active); for `O=C(O)c1ccc(COc2ccccc2/C=C2/NC(=O)N(c3cccc(Cl)c3)C2=O)cc1` it is -4.52% (inactive); for `CC1=C(C(=O)Nc2ccccn2)C(c2ccc(Br)cc2)NC(=S)N1` (stereo unspecified) it is 14.3% (active).
Regarding `CCN(c1ccc(NS(=O)(=O)c2cc(Cl)ccc2Cl)cc1)C(C)C`, the inhibition is -7.63% (inactive).
Take `O=C(Nc1cccc(Cl)c1)Nc1nnc(CSCCOc2ccc(Cl)cc2)s1`: the inhibition is -7.81% (inactive).
The figure for `CCc1c(C)sc(NC(=O)c2ccco2)c1C(=O)N1CCOCC1` is 13.4% (active).
The figure for `Cc1ccc2nsnc2c1S(=O)(=O)N1CCN(CCc2ccccc2)CC1` is -1.69% (inactive); for `Cc1ccc(OCC(=O)c2c(O)c3ccccc3oc2=O)cc1C` it is 0.96% (inactive).
The figure for `CC(C)=C1C(=O)NN(c2cccc(Cl)c2)C1=O` is 3.03% (inactive).
As for `COc1ccc(CSc2nnc(NC(C)=O)s2)cc1[N+](=O)[O-]`, the inhibition is -1.4% (inactive).
The figure for `CN1C(=O)/C(=C/c2coc3ccc(O)cc3c2=O)SC1=S` is 2.74% (inactive); for `O=C(NCCc1c[nH]c2ccccc12)C(F)(F)F` it is -4.42% (inactive); for `Cc1cc(C(C)(C)C)oc1C(=O)N(CC(=O)NC1CCCC1)Cc1ccccc1` it is -0.33% (inactive).
Then `O=C(CSc1nnc(-c2ccco2)c(-c2ccco2)n1)Nc1ccccc1`, with 13.4% (active); and `OC(CNCc1ccc2c(c1)OCO2)COc1ccc(F)cc1` (stereo unspecified), with -6.96% (inactive).
In the case of `CCCNC(=O)c1nnsc1Sc1ccc(Cl)cc1`, the inhibition is 1.02% (inactive).
Then `O=C(O)c1ccccc1Nc1ccccc1C(=O)O`, with -0.95% (inactive); and `CCOC(=O)c1sc(Nc2ccccc2Cl)nc1C`, with 1.72% (inactive).
In the case of `Cc1csc(OCc2ccc(C#N)cc2)n1`, the inhibition was 4.28% (inactive).
Regarding `CCNC(=O)CCS(=O)(=O)c1ccc2ccccc2c1`, the inhibition is 5.84% (inactive).
The figure for `CC(/C=C/c1ccccc1)=N\NC(=O)c1ccncc1` is 2.68% (inactive); for `O=C(N/N=C\c1ccccn1)C1c2ccccc2Oc2ccccc21` it is -4.47% (inactive).
Then `CNCc1nc2ccccc2[nH]1`, with 2.1% (inactive); and `O=C(NCc1ccc(F)cc1)C1CCCN(c2nc3ccsc3c(=O)s2)C1` (stereo unspecified), with 2.37% (inactive); and `Nc1n[nH]c(C2CCCCC2)n1`, with -2.96% (inactive).
Take `O=C1C(Cl)=C(NCCc2ccccc2)C(=O)N1CCc1ccccc1`: the inhibition is 1.54% (inactive).
Consider `COc1ccc(NC(=O)Nc2ccccn2)cc1OC`, for which the inhibition is 5.35% (inactive).
The figure for `O=C(/C=C/c1ccco1)Nc1cc(Cl)ccc1C(=O)O` is 13% (active); for `Cc1ccc(Sc2cc(C(F)(F)F)nc(N(C)C)n2)cc1` it is -0.68% (inactive); for `CC(C)N1CCc2c(sc(NC(=O)c3nc4ccccc4s3)c2C(N)=O)C1` it is 13.7% (active).
The figure for `Cc1ccc(OCc2ccc(C(=O)Nc3nc4ccccc4n3Cc3ccccc3)o2)c([N+](=O)[O-])c1` is -4.38% (inactive).
Turning to `N#CC12CNCC1CN=N2` (stereo unspecified), the inhibition was 15.5% (active).
The figure for `Cc1cc(C)n2nc(C(=O)NCc3ccccc3)nc2n1` is -3.46% (inactive).
The figure for `CC(=O)Nc1ccc(NC(=O)CCCSc2nc3ccccc3[nH]2)cc1` is -7.79% (inactive); for `CN(C)Cc1c(O)ccc2c3c(c(=O)oc12)CCCCC3` it is 0.45% (inactive).
For the molecule `O=C(NC12CC3CC(CC(C3)C1)C2)c1cncc(O)c1`, the inhibition is 14.9% (active).
Then `CC1=CC(=O)C(C(C)C)=C/C1=N/OS(=O)(=O)c1ccccc1`, with 1.82% (inactive); and `COc1ccc(C(Nc2ccc(S(=O)(=O)NCC3CCCO3)cc2)C(=O)NC(C)(C)C)cc1OC` (stereo unspecified), with -2.66% (inactive).
Then `CCCS(=O)(=O)N1CCC(C(=O)N2CCN(Cc3ccccc3)CC2)CC1`, with 30.1% (active); and `CC1CCN(c2nnc(-c3ccccc3)c3ccccc23)CC1`, with 0.97% (inactive).
The figure for `COc1ccccc1NC(=O)CCC(=O)N(Cc1ccc(OC)c(OC)c1)c1nccs1` is -2.21% (inactive); for `O=C(COC(=O)c1ccc(Cl)c([N+](=O)[O-])c1)Nc1ccccc1OC(F)F` it is 0.84% (inactive); for `COc1ccc(/C=N/N=C2/NC(=O)C(CC(=O)O)S2)cc1OS(=O)(=O)c1ccccc1` (stereo unspecified) it is 3.56% (inactive).
For the molecule `Cc1ccccc1-n1c(SCC(=O)N2CCC(C(=O)O)CC2)nnc1-c1ccncc1`, the inhibition is 1.39% (inactive).
Then `CCn1c(CSc2nc3ccccc3s2)nnc1SCC(N)=O`, with 1.32% (inactive); and `COc1cc(/C=c2\sc3n(c2=O)C(c2ccccc2)C(c2ccccc2)=NN=3)ccc1O` (stereo unspecified), with -0.15% (inactive).
Regarding `O=c1oc2ccccc2c(Nc2ccc(O)cc2)c1[N+](=O)[O-]`, the inhibition was 13.3% (active).
As for `O=c1oc2ccccc2c(Nc2cccc(O)c2)c1[N+](=O)[O-]`, the inhibition is 1.89% (inactive).
For `Cc1ccc(/C=C2\SC(=S)N(/N=C/c3cc([N+](=O)[O-])ccc3O)C2=O)o1`, the inhibition is 46.9% (active).
`Cn1c(CSCCOc2ccccc2)n[nH]c1=S`: the inhibition was -1.84% (inactive).
For the molecule `CC(=O)c1ccc(NC(=O)c2ccc3nc(-c4ccco4)c(-c4ccco4)nc3c2)cc1`, the inhibition is 14.4% (active).
Then `O=Cc1s/c(=N\S(=O)(=O)c2ccccc2)n(CCCCl)c1Cl`, with 14% (active); and `Cc1c(F)cccc1NS(=O)(=O)c1ccc2c(c1)NC(=O)CO2`, with -2.89% (inactive); and `Cn1c(=NC(=O)CN2C(=O)C3CC=CCC3C2=O)sc2ccccc21` (stereo unspecified), with -0.18% (inactive).
The figure for `CCOC(=O)c1cnc(-n2nc(C)cc2C)nc1Oc1ccccc1F` is -3.61% (inactive); for `CCCCCCn1c(CN2CCN(CCO)CC2)nc2c1c(=O)n(C)c(=O)n2C` it is 2% (inactive); for `CN1C(=O)C(=Cc2ccc(Sc3ccccc3)o2)C(=O)N(C)C1=O` it is -2.7% (inactive).
The figure for `Cc1ccc(/C=N/NC(=O)C(C)Oc2ccccc2[N+](=O)[O-])s1` (stereo unspecified) is -0.21% (inactive); for `Cc1cccc(NNC(N)=S)c1C` it is 1.37% (inactive).
Regarding `CCc1ccc(N2CCN(C(=O)N3CCOCC3)CC2)cc1`, the inhibition is -4.7% (inactive).
The figure for `CCN(CC(=O)NCc1ccc(Cl)cc1)S(=O)(=O)c1ccc(NC(C)=O)cc1` is -2.53% (inactive); for `N#Cc1c2c(c(NCCN3CCOCC3)n3c1nc1ccccc13)CCCC2` it is 6.82% (inactive).
As for `O=C(NC(=S)NNC(=O)c1ccccc1F)c1cccnc1`, the inhibition is 3.92% (inactive).
On to `CCOc1ccc(C(=O)NCC(=O)OCC(=O)Nc2ccc(C)c(S(=O)(=O)N(C)C)c2)cc1`, for which the inhibition was -3.11% (inactive).
`Cc1cc(C=C2C(=O)c3ccccc3C2=O)c(C)n1-c1cccc(C(=O)O)c1`: the inhibition is 7.28% (inactive).
Take `COc1cc(/C=N/Nc2nc3ccccc3s2)cc([N+](=O)[O-])c1O`: the inhibition is 13.2% (active).
Then `CCOC(=O)Cc1csc(NC(=O)c2cc(C)cc(C)c2)n1`, with -2.68% (inactive); and `COc1ccc(-n2c(C)cc(/C=C/c3nc(O)c([N+](=O)[O-])c(=O)[nH]3)c2C)cc1`, with 10% (inactive); and `CCCCNC(=O)c1ccc(NC(C)=O)c(Cl)c1`, with -5.13% (inactive).
The figure for `O=C(Nc1nnc(-c2ccccc2)o1)NC1CCCCC1` is 0.77% (inactive); for `CN(C)c1ncc(S(=O)(=O)c2ccc(Cl)cc2)c(-c2ccccc2)n1` it is -0.58% (inactive).
The figure for `COc1cc(NC(=O)c2cc3nc(-c4ccccc4)cc(-c4ccccc4)n3n2)cc(OC)c1OC` is -2.98% (inactive); for `O=C(Cn1nc(-c2ccccc2)ccc1=O)N1CCC2(CC1)OCCO2` it is -1.66% (inactive).
Turning to `COC(=O)c1cnc(N2CCCN(S(=O)(=O)c3ccc(C(F)(F)F)cc3)CC2)nc1C(F)(F)F`, the inhibition is 1.89% (inactive).
The figure for `Cc1cc(/C=C2\C(=O)NC(=O)N(Cc3ccco3)C2=O)c(C)n1-c1ccc(C(=O)O)cc1` is 9.99% (inactive).
The figure for `CCN(CC)c1ccc(/C=N/N2CCN(Cc3cccc4ccccc34)CC2)c(O)c1` is -0.67% (inactive); for `CCCCOC(=O)CSc1nc2ccccc2o1` it is 6.41% (inactive).
On to `O=C(NCCn1cc(SCC(=O)N2CCOCC2)c2ccccc21)c1c(F)cccc1F`, for which the inhibition was 7.41% (inactive).
Then `Cc1cc(C)c(OCCN2C(=O)NC(C)(C)C2=O)c(Cl)c1`, with 14.1% (active); and `O=C(/C=C/c1ccco1)Nc1ccc(Oc2ccc(Cl)cc2)cc1`, with 2.3% (inactive).
Then `COc1cc(/C=N/n2c(-c3n[nH]c4c3CCC4)n[nH]c2=S)cc(OC)c1O`, with 0.14% (inactive); and `Cc1ccc(N/C=C/C(=O)c2cccs2)cc1C`, with -3.05% (inactive).
The figure for `CCOC(=O)C1=C(C)C(c2ccc(OC)cc2)NC(=O)N1` (stereo unspecified) is -6.08% (inactive).
